According to the supplement of paper PMC6555819:

The sequences below were run on PXR:RXRa (NR concentration 270 nM, RXRa partner concentration 90 nM) (assay: PBM binding z-score (relative to random genomic background probes); higher = stronger binding; sequences stand for … in GC…GCGATTGACAGCGTAGAATGAAGG).
In short: (§1)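 Probes were double-stranded and carried 34-nt variable regions with direct-repeat seeds, single-nucleotide variants, half-site ablations and random human genomic background sequences, printed on custom Agilent 4×180K protein-binding microarrays. Arrays were incubated 1 h with ligand-free nuclear receptor dimers in PBS pH 7.4, 2% milk, 0.02% Triton X-100, 1 mM DTT, 0.2 mg/mL BSA and 0.4 mg/ml salmon testes DNA. Antibodies against each partner (one per run) detected binding, and scanned fluorescence was regression-normalized. Binding z-scores use the random background probes as reference.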

Row | Sequence | PBM binding z-score
1 | TCGACTAGGTTACGGGGGCATTCAGGGATGAAGA | 3.59
2 | CTATGTAGGTTAAGGGGGACATTCAGTTTGAAAG | 2.48
3 | CCGAGTAGGTTAGGAGGGGGCATTCAGTGCGAAT | 4.53
4 | CTGTGTAGGTTAAGGGGGTCATTCAGTTTGAAAG | 5.84
5 | CTATGTAGGTTAAGGGGGTCACTCAGTTTGAAAG | 5.64
6 | TCGAGTAGGTTAAGGGGGCATTCAGGGATGAAGA | 2.67
7 | TCGAGTTGGTTACGGGGGCATTCAGGGATGAAGA | 3.22
8 | TCGAGTAGTTTACGGGGGCATTCAGGGATGAAGA | 2.74
9 | TCGAGTAGGTTACGGGGGCATGCAGGGATGAAGA | 2.75
10 | CCGAGTAGGGTACGAGGGGGCATTCAGTGCGAAT | 3.15
11 | CCGAGTAGGTTACGAGGGGGAATTCAGTGCGAAT | 1.55
12 | CCGAGTAGGTTACAAGGGGGCATTCAGTGCGAAT | 4.6
13 | CTATGTAGGTTAAGGGGATCATTCAGTTTGAAAG | 1.01
14 | TCGAGTAGGTTACGGGCGCATTCAGGGATGAAGA | -0.126
15 | TCGAGTAGGTTACGGGGGCATTTAGGGATGAAGA | 3.25
16 | CTATGTAGGTTTAGGGGGTCATTCAGTTTGAAAG | 5.4
17 | TCGAGTAGGTTACGGGGGCATTCCGGGATGAAGA | 3.08
18 | TCGAGTAGGTTACCGGGGCATTCAGGGATGAAGA | 0.554
19 | TCGAGTAGGTGACGGGGGCATTCAGGGATGAAGA | 3.15
20 | CCGAGTAGGTTACGAGGTGGCATTCAGTGCGAAT | 0.618

Row | Sequence | PBM binding z-score
21 | CTATGTAGGGTAAGGGGGTCATTCAGTTTGAAAG | 5.91
22 | CTATGTAGGTTCAGGGGGTCATTCAGTTTGAAAG | 6.29
23 | CCGAGTAGTTTACGAGGGGGCATTCAGTGCGAAT | 3.29
24 | CCGAGTAGGTTACGAGGGTGCATTCAGTGCGAAT | 4.47
25 | TCGAGTAGGTTACGGGGGCATTCAAGGATGAAGA | 3.1
26 | CTATGTACGTTAAGGGGGTCATTCAGTTTGAAAG | 5.68
27 | TCGAGTAGGTTACGGGGGCTTTCAGGGATGAAGA | 1.87
28 | CCGAGTAGGTTACGAGGGGGCATTCTGTGCGAAT | 4.42
29 | TCGCGTAGGTTACGGGGGCATTCAGGGATGAAGA | 3.16
30 | TCGAGTAGGTTACGGGGGCATTCATGGATGAAGA | 3.32
31 | CTATGTAGGTTAAGGGGGTCATTCACTTTGAAAG | 5.59
32 | CCGAGTATGTTACGAGGGGGCATTCAGTGCGAAT | 3.07
33 | CTATGTAGGTTAAGGGCGTCATTCAGTTTGAAAG | 0.377
34 | CCGAGTAGGTTACGAGGGGGCAGTCAGTGCGAAT | 3.74
35 | CTATGTCGGTTAAGGGGGTCATTCAGTTTGAAAG | 5.84
36 | TCGAGTAGGTTAGGGGGGCATTCAGGGATGAAGA | 3.99
37 | CTTTGTAGGTTAAGGGGGTCATTCAGTTTGAAAG | 5.9
38 | TCGAGTAGGTTACGAGGGCATTCAGGGATGAAGA | 1.43
39 | TCGAGTAGGTTACGGAGGCATTCAGGGATGAAGA | 0.0271

The sequences below were run on PXR homodimer (NR concentration 270 nM) in the same assay as above.
In short: as §1

Row | Sequence | PBM binding z-score
40 | TCGACTAGGTTACGGGGGCATTCAGGGATGAAGA | 2.11
41 | CTATGTAGGTTAAGGGGGACATTCAGTTTGAAAG | 5.75
42 | CCGAGTAGGTTAGGAGGGGGCATTCAGTGCGAAT | 6.27
43 | CTGTGTAGGTTAAGGGGGTCATTCAGTTTGAAAG | 10.9
44 | CTATGTAGGTTAAGGGGGTCACTCAGTTTGAAAG | 10.5
45 | TCGAGTAGGTTAAGGGGGCATTCAGGGATGAAGA | 1.9
46 | TCGAGTTGGTTACGGGGGCATTCAGGGATGAAGA | 3.31
47 | TCGAGTAGTTTACGGGGGCATTCAGGGATGAAGA | 1.47
48 | TCGAGTAGGTTACGGGGGCATGCAGGGATGAAGA | 0.876
49 | CCGAGTAGGGTACGAGGGGGCATTCAGTGCGAAT | 3.37
50 | CCGAGTAGGTTACGAGGGGGAATTCAGTGCGAAT | 0.309
51 | CCGAGTAGGTTACAAGGGGGCATTCAGTGCGAAT | 5.19
52 | CTATGTAGGTTAAGGGGATCATTCAGTTTGAAAG | 0.432
53 | TCGAGTAGGTTACGGGCGCATTCAGGGATGAAGA | -0.432
54 | TCGAGTAGGTTACGGGGGCATTTAGGGATGAAGA | 1.54
55 | CTATGTAGGTTTAGGGGGTCATTCAGTTTGAAAG | 9.15
56 | TCGAGTAGGTTACGGGGGCATTCCGGGATGAAGA | 1.1
57 | TCGAGTAGGTTACCGGGGCATTCAGGGATGAAGA | -0.524
58 | TCGAGTAGGTGACGGGGGCATTCAGGGATGAAGA | 1.91
59 | CCGAGTAGGTTACGAGGTGGCATTCAGTGCGAAT | -0.0659

Row | Sequence | PBM binding z-score
60 | CTATGTAGGGTAAGGGGGTCATTCAGTTTGAAAG | 11.1
61 | CTATGTAGGTTCAGGGGGTCATTCAGTTTGAAAG | 10.6
62 | CCGAGTAGTTTACGAGGGGGCATTCAGTGCGAAT | 4.22
63 | CCGAGTAGGTTACGAGGGTGCATTCAGTGCGAAT | 4.3
64 | TCGAGTAGGTTACGGGGGCATTCAAGGATGAAGA | 1.06
65 | CTATGTACGTTAAGGGGGTCATTCAGTTTGAAAG | 9.08
66 | TCGAGTAGGTTACGGGGGCTTTCAGGGATGAAGA | 0.25
67 | CCGAGTAGGTTACGAGGGGGCATTCTGTGCGAAT | 1.05
68 | TCGCGTAGGTTACGGGGGCATTCAGGGATGAAGA | 1.49
69 | TCGAGTAGGTTACGGGGGCATTCATGGATGAAGA | 1.27
70 | CTATGTAGGTTAAGGGGGTCATTCACTTTGAAAG | 4.83
71 | CCGAGTATGTTACGAGGGGGCATTCAGTGCGAAT | 4.74
72 | CTATGTAGGTTAAGGGCGTCATTCAGTTTGAAAG | 0.443
73 | CCGAGTAGGTTACGAGGGGGCAGTCAGTGCGAAT | 1.86
74 | CTATGTCGGTTAAGGGGGTCATTCAGTTTGAAAG | 8.33
75 | TCGAGTAGGTTAGGGGGGCATTCAGGGATGAAGA | 3.93
76 | CTTTGTAGGTTAAGGGGGTCATTCAGTTTGAAAG | 12
77 | TCGAGTAGGTTACGAGGGCATTCAGGGATGAAGA | 0.25
78 | TCGAGTAGGTTACGGAGGCATTCAGGGATGAAGA | -0.388
